Laboratory results published in the supplement of paper PMC10849652.
The full data set covers some 8,800 targets. This sample favours those with a hit. About 0.5% of all pairs of compound and target were hits.

How the values were obtained:
Assay in all cases: log2 fold change, soluble protein after heating vs DMSO (PISA); higher = thermal stabilisation; K562 lysate, 10 uM; active = over 0.2 and 3.5 SD of the protein, either way, in both replicates (recomputed)
lapatinib = compound: CS(=O)(=O)CCNCc1ccc(-c2ccc3ncnc(Nc4ccc(OCc5cccc(F)c5)c(Cl)c4)c3c2)o1 [lapatinib]
Method in brief: (§1)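 Values give the log-two fold change in thermal stability against solvent controls, from duplicates. Crude K562 extract at 1 mg/mL protein, made by dounce homogenisation in PBS pH 7.4 with 1 mM MgCl2, was treated with 10 μM compound for 30 min. After 3 min heating across 48°C-58°C, aliquots were pooled, adjusted to 0.5% NP-40 at 4°C and centrifuged at 21,000xg for 90 min. The supernatant was measured by TMTpro 16plex LC-MS/MS with channel sums equalised.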

pictilisib = compound: CS(=O)(=O)N1CCN(Cc2cc3nc(-c4cccc5[nH]ncc45)nc(N4CCOCC4)c3s2)CC1 [pictilisib]
Method in brief: as §1

crizotinib = compound: C[C@@H](Oc1cc(-c2cnn(C3CCNCC3)c2)cnc1N)c1c(Cl)ccc(F)c1Cl [crizotinib]
Method in brief: as §1

[1] = compound: C[C@H](C1=CC=C(C=C1)C(=O)NC2=C3C=CNC3=NC=C2)N
Method in brief: as §1

duvelisib = compound: C[C@H](Nc1ncnc2nc[nH]c12)c1cc2cccc(Cl)c2c(=O)n1-c1ccccc1 [duvelisib]
Method in brief: as §1

gandotinib = compound: Cc1cc(Nc2cc(CN3CCOCC3)c3nc(C)c(Cc4ccc(Cl)cc4F)n3n2)n[nH]1 [gandotinib]
Method in brief: as §1

tozasertib = compound: Cc1cc(Nc2cc(N3CCN(C)CC3)nc(Sc3ccc(NC(=O)C4CC4)cc3)n2)n[nH]1 [tozasertib]
Method in brief: as §1

doramapimod = compound: Cc1ccc(-n2nc(C(C)(C)C)cc2NC(=O)Nc2ccc(OCCN3CCOCC3)c3ccccc23)cc1 [doramapimod]
Method in brief: as §1

bafetinib = compound: Cc1ccc(NC(=O)c2ccc(CN3CC[C@H](N(C)C)C3)c(C(F)(F)F)c2)cc1Nc1nccc(-c2cncnc2)n1 [bafetinib]
Method in brief: as §1

[2] = compound: Cc1cccc(CC(=O)N2CCc3c2ccc(-c2cn(C)c4ncnc(N)c24)c3F)n1
Method in brief: as §1

nilotinib = compound: Cc1cn(-c2cc(NC(=O)c3ccc(C)c(Nc4nccc(-c5cccnc5)n4)c3)cc(C(F)(F)F)c2)cn1 [nilotinib]
Method in brief: as §1

[3] = compound: Cc1nc(Nc2n[nH]c3c2CN(C(=O)N[C@H](CN(C)C)c2ccccc2)C3(C)C)c2sccc2n1
Method in brief: as §1

dasatinib = compound: Cc1nc(Nc2ncc(C(=O)Nc3c(C)cccc3Cl)s2)cc(N2CCN(CCO)CC2)n1 [dasatinib]
Method in brief: as §1

[4] = compound: Cc1ncc(-c2ccnc(Nc3ccc(S(C)(=O)=O)cc3)n2)n1C(C)C
Method in brief: as §1

[5] = compound: Cn1cc(-c2ccc3c(c2)CCN3C(=O)Cc2cccc(C(F)(F)F)c2)c2c(N)ncnc21
Method in brief: as §1

quisinostat = compound: Cn1cc(CNCC2CCN(c3ncc(C(=O)NO)cn3)CC2)c2ccccc21 [quisinostat]
Method in brief: as §1

tipifarnib = compound: Cn1cncc1[C@@](N)(c1ccc(Cl)cc1)c1ccc2c(c1)c(-c1cccc(Cl)c1)cc(=O)n2C [tipifarnib]
Method in brief: as §1

[6] = compound: NC(=O)Nc1cc(-c2cccc(F)c2)sc1C(=O)N[C@H]1CCCNC1
Method in brief: as §1

[7] = compound: NC(=O)c1cnc(N[C@@H]2CCCC[C@@H]2N)nc1Nc1cccc(-n2nccn2)c1
Method in brief: as §1

[8] = compound: NC1(c2ccc(-c3nc4ccn5c(=O)[nH]nc5c4cc3-c3ccccc3)cc2)CCC1
Method in brief: as §1

Measured: log2 fold change

AKR1C3 (UniProt P42330)
inactive: lapatinib -0.03 | pictilisib -0.024 | crizotinib -0.039 | [1] -0.014 | duvelisib -0.036 | gandotinib 0.052 | tozasertib -0.003 | doramapimod 0.022 | bafetinib 0.022 | [2] -0.026 | nilotinib -0.007 | [3] 0.046 | dasatinib 0.209 | [4] -0.079 | [5] -0.038 | quisinostat -0.055 | tipifarnib 0.04 | [6] 0.036 | [7] -0.059 | [8] -0.013

ARL8A (UniProt Q96BM9)
Sequence of UniProt Q96BM9 (Q96BM9 whole entry, looked up): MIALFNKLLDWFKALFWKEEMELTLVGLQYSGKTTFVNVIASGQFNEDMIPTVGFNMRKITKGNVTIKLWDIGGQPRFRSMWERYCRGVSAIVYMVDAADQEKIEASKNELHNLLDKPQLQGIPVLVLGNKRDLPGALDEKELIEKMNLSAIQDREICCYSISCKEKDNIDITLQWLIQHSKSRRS
inactive: lapatinib -0.11 | pictilisib 0.038 | crizotinib 0.091 | duvelisib -0.078 | gandotinib 0 | tozasertib -0.063 | doramapimod -0.005 | bafetinib -0.016 | [2] -0.088 | nilotinib 0.003 | [3] 0.049 | dasatinib 0.037 | [4] 0.091 | [5] -0.049 | quisinostat 0.17 | tipifarnib -0.203 | [6] 0.153 | [7] 0.247 | [8] -0.054
active: [1] 0.426

AGTPBP1 (UniProt Q9UPW5)
Sequence of UniProt Q9UPW5 (Q9UPW5 whole entry, looked up): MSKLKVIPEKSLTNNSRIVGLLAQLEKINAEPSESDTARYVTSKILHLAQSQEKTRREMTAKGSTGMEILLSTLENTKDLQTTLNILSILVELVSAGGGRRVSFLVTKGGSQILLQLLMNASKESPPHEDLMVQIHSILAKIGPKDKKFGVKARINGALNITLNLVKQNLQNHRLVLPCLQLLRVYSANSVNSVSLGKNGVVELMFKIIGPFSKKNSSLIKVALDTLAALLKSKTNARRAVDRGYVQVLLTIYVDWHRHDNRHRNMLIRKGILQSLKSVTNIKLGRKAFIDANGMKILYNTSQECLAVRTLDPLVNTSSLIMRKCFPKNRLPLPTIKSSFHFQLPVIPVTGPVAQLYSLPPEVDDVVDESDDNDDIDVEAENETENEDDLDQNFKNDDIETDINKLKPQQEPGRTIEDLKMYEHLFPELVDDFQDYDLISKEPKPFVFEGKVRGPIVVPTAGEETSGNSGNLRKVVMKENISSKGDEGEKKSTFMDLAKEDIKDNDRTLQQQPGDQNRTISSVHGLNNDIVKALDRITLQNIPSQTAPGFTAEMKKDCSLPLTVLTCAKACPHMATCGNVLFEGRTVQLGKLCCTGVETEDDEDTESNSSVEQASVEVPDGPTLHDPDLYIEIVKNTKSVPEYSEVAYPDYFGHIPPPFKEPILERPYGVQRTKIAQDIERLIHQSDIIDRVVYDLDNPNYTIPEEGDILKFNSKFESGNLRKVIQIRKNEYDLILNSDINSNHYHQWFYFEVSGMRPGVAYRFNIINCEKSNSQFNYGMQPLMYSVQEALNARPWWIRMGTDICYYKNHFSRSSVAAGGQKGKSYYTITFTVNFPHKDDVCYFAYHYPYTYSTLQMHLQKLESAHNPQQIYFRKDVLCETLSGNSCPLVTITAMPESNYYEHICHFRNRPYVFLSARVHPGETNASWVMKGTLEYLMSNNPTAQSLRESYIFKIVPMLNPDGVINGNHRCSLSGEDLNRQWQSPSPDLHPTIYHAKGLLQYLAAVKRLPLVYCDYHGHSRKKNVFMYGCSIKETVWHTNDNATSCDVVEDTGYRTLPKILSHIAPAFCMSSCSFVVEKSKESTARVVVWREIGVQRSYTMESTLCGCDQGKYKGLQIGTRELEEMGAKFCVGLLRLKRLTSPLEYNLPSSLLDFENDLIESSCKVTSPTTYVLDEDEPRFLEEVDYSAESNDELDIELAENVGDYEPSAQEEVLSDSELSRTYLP
inactive: lapatinib 0.008 | pictilisib -0.103 | crizotinib -0.121 | [1] 0.018 | duvelisib 0.009 | gandotinib -0.271 | tozasertib 0.028 | doramapimod 0.007 | bafetinib 0.001 | [2] 0.113 | nilotinib 0.077 | [3] -0.205 | dasatinib 0.038 | [4] 0.1 | [5] -0.032 | quisinostat -0.197 | tipifarnib 0.207 | [6] 0.038 | [7] 0.045 | [8] 0.115

ALKBH4 (UniProt Q9NXW9)
inactive: lapatinib -0.02 | pictilisib 0.003 | crizotinib 0.04 | [1] -0.055 | duvelisib 0.035 | gandotinib -0.019 | tozasertib 0.047 | doramapimod -0.018 | bafetinib -0.108 | [2] -0.028 | nilotinib -0.053 | [3] -0.05 | dasatinib -0.028 | [4] -0.008 | [5] 0.007 | quisinostat -0.01 | tipifarnib 0.023 | [6] 0.023 | [7] -0.013 | [8] 0.047

AIFM2 (UniProt Q9BRQ8)
inactive: lapatinib 0.132 | pictilisib -0.024 | crizotinib 0.06 | [1] -0.143 | duvelisib 0.004 | tozasertib -0.014 | doramapimod 0.307 | bafetinib 0.086 | [2] 0.089 | nilotinib 0.057 | [3] -0.006 | dasatinib -0.072 | [4] -0.03 | [5] 0.024 | quisinostat -0.105 | [6] -0.028 | [7] -0.054 | [8] 0
active: gandotinib 0.507 | tipifarnib 0.411

ADAMTS5 (UniProt Q9UNA0)
inactive: lapatinib -0.102 | pictilisib -0.015 | crizotinib -0.139 | duvelisib -0.004 | gandotinib 0.332 | tozasertib 0.011 | doramapimod 0.04 | bafetinib -0.211 | [2] 0.33 | nilotinib 0.003 | [3] -0.062 | dasatinib -0.01 | [4] -0.011 | [5] 0.014 | quisinostat -0.222 | tipifarnib -0.041 | [6] 0.016 | [7] 0.031 | [8] -0.083
active: [1] -0.843

AMPD3 isoform 4 (UniProt Q01432)
inactive: lapatinib 0.037 | pictilisib -0.015 | crizotinib 0.014 | [1] 0.109 | duvelisib -0.053 | gandotinib -0.057 | tozasertib 0.001 | doramapimod 0.002 | bafetinib -0.002 | [2] -0.047 | nilotinib -0.002 | [3] 0.027 | dasatinib 0.014 | [4] -0.021 | [5] -0.013 | quisinostat 0.038 | tipifarnib 0.032 | [6] -0.012 | [7] -0.017 | [8] 0.012

AP1G2 (UniProt O75843)
Sequence of UniProt O75843 (O75843 whole entry, looked up): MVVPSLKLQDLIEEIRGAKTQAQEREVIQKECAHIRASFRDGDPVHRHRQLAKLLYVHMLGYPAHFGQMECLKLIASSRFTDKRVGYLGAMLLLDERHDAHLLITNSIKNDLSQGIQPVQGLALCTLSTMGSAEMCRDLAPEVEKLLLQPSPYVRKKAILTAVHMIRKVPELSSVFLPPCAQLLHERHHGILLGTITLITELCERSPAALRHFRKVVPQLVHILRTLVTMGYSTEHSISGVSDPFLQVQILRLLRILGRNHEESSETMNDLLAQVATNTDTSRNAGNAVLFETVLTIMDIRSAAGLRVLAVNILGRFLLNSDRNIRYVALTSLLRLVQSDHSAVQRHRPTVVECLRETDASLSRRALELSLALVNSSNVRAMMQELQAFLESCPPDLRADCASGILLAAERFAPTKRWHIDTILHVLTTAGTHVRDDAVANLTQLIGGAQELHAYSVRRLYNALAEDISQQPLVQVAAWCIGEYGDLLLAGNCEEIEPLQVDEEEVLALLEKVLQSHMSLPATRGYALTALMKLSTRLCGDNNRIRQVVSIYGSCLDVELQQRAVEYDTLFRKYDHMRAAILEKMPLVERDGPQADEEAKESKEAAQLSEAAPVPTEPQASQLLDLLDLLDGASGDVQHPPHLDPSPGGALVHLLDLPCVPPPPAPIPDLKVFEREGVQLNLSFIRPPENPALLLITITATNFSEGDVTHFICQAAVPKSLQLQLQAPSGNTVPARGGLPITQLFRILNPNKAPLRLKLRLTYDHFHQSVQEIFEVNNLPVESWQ
inactive: lapatinib 0.068 | pictilisib -0.008 | crizotinib -0.095 | [1] -0.049 | duvelisib -0.02 | gandotinib 0 | tozasertib -0.02 | doramapimod -0.004 | bafetinib 0.026 | [2] 0.039 | nilotinib -0.013 | [3] -0.046 | dasatinib -0.081 | [4] -0.019 | [5] 0.048 | quisinostat -0.006 | tipifarnib 0.063 | [6] 0.005 | [7] -0.012 | [8] -0.125

AK4 (UniProt P27144)
Sequence of UniProt P27144 (P27144 whole entry, looked up): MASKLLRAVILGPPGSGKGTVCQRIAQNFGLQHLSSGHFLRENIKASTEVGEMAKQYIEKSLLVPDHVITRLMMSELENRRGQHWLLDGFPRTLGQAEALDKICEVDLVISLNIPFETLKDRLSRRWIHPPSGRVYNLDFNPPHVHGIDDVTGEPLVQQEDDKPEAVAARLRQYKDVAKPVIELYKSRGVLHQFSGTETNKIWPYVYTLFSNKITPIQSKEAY
inactive: lapatinib -0.003 | pictilisib -0.033 | crizotinib 0.028 | [1] -0.027 | duvelisib 0.014 | gandotinib -0.019 | tozasertib 0.052 | doramapimod 0.03 | bafetinib -0.024 | [2] 0.012 | nilotinib -0.006 | [3] 0.003 | dasatinib -0.04 | [4] 0.042 | [5] 0.04 | quisinostat -0.012 | tipifarnib 0.001 | [6] 0.018 | [7] -0.023 | [8] -0.012

AGGF1 (UniProt Q8N302)
inactive: lapatinib -0.046 | pictilisib -0.133 | crizotinib -0.028 | [1] -0.193 | gandotinib 0.139 | tozasertib 0.04 | doramapimod -0.011 | bafetinib 0.047 | [2] 0.268 | nilotinib 0.02 | [3] 0.055 | [4] 0.087 | quisinostat -0.041 | tipifarnib -0.06 | [6] -0.007 | [7] 0.075 | [8] 0.024

ARHGEF2 (UniProt V9GYF0)
inactive: lapatinib -0.134 | duvelisib 0.11 | tozasertib 0.041 | nilotinib 0.029 | [3] -0.119 | dasatinib 0.02 | [4] -0.113 | [5] -0.139 | tipifarnib -0.23 | [7] 0.117

ARMCX5 (UniProt Q6P1M9)
inactive: lapatinib -0.033 | pictilisib 0.04 | [1] -0.001 | duvelisib -0.114 | gandotinib 0.001 | tozasertib 0.032 | bafetinib -0.104 | [2] 0.078 | nilotinib 0.035 | [3] 0.009 | dasatinib -0.039 | [4] 0.037 | [5] -0.07 | tipifarnib -0.023 | [7] 0.02 | [8] -0.027

ADD1 isoform 4 (UniProt P35611)
Sequence of UniProt P35611 (P35611 whole entry, looked up): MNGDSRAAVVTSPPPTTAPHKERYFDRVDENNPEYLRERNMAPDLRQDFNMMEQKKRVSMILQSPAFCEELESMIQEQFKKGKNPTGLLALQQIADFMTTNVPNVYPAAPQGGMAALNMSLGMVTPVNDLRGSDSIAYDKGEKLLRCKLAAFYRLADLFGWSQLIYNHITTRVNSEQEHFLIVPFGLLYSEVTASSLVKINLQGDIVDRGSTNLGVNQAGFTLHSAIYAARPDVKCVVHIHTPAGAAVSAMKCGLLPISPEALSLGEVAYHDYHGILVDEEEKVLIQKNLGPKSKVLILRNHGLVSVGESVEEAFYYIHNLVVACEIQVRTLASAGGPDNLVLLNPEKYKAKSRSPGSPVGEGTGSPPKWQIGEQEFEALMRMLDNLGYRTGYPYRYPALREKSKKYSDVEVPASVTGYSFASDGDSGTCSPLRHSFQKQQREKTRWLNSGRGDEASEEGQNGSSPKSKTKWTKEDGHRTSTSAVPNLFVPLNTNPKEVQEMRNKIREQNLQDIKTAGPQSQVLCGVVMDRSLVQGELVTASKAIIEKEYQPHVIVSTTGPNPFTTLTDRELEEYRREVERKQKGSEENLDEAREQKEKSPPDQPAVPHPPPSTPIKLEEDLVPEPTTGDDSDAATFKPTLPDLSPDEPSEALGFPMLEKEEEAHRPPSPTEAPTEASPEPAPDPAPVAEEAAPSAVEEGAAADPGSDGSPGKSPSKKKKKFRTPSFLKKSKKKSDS
inactive: lapatinib -0.006 | pictilisib -0.168 | duvelisib 0.029 | gandotinib 0.556 | tozasertib -0.044 | bafetinib 0.097 | [2] 0.563 | dasatinib -0.017 | [5] -0.075 | [7] -0.109 | [8] -0.274
active: [1] -0.745

ALDH18A1 isoform 2 (UniProt P54886)
inactive: crizotinib 0.127 | duvelisib 0.088 | doramapimod -0.134 | dasatinib 0.089 | [5] 0.181 | quisinostat 0.397 | [6] -0.093

AMDHD2 (UniProt Q9Y303)
inactive: crizotinib -0.056 | [1] 0.052 | gandotinib -0.015 | doramapimod 0.057 | [2] 0.065 | quisinostat -0.001 | [6] 0.048

ACVR1 (UniProt Q04771)
inactive: pictilisib 0.006 | [1] 0.103 | duvelisib -0.015 | gandotinib 0.643 | bafetinib 0.007 | [2] -0.294 | nilotinib -0.11 | [3] 0.013 | dasatinib 0.258 | [4] 0.476 | [5] -0.046 | tipifarnib -0.309

ABCC5 (UniProt O15440)
Sequence of UniProt O15440 (O15440 whole entry, looked up): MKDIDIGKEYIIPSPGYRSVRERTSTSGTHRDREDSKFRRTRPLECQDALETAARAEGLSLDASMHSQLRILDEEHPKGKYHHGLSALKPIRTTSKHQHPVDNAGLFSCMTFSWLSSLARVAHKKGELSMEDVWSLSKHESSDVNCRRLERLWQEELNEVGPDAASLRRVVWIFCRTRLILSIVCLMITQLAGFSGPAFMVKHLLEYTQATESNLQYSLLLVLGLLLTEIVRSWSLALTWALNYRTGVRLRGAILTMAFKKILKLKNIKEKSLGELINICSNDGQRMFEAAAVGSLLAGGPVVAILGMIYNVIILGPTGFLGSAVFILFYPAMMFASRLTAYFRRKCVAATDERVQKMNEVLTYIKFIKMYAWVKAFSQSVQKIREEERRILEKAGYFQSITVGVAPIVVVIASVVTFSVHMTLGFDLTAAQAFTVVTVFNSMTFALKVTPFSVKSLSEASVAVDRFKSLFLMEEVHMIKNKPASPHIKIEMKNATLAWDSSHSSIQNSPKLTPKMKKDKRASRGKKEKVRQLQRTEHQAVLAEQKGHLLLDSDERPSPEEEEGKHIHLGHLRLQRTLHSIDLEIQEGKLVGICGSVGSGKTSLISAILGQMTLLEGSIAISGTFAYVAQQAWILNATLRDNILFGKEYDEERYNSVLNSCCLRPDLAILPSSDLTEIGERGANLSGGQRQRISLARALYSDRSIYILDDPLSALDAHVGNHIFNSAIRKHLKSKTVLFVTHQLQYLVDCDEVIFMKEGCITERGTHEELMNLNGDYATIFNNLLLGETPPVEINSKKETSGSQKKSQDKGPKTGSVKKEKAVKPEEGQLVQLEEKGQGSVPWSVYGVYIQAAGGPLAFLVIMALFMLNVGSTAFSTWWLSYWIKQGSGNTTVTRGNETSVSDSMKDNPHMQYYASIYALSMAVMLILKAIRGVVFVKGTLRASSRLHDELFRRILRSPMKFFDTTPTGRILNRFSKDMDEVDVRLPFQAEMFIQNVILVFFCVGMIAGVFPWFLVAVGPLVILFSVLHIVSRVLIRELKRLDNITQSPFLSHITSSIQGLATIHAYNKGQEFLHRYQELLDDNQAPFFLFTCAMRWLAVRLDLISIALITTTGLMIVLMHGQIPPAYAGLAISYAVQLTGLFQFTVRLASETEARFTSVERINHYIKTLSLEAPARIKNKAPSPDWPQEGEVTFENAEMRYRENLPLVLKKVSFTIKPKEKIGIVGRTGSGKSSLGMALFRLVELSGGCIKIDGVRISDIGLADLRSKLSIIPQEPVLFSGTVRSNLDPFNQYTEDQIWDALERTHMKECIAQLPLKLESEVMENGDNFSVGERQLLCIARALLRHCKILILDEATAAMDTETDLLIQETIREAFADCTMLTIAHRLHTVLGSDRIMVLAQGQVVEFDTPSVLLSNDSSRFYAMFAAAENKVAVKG
inactive: lapatinib 0.013 | pictilisib 0.13 | crizotinib 0.014 | [1] -0.038 | duvelisib -0.045 | gandotinib 0.043 | tozasertib -0.016 | doramapimod 0.081 | bafetinib -0.117 | [2] 0.045 | dasatinib 0.105 | [5] -0.047 | quisinostat -0.003 | [6] 0.035 | [7] -0.035 | [8] -0.015

ALG3 (UniProt Q92685)
Sequence of UniProt Q92685 (Q92685 whole entry, looked up): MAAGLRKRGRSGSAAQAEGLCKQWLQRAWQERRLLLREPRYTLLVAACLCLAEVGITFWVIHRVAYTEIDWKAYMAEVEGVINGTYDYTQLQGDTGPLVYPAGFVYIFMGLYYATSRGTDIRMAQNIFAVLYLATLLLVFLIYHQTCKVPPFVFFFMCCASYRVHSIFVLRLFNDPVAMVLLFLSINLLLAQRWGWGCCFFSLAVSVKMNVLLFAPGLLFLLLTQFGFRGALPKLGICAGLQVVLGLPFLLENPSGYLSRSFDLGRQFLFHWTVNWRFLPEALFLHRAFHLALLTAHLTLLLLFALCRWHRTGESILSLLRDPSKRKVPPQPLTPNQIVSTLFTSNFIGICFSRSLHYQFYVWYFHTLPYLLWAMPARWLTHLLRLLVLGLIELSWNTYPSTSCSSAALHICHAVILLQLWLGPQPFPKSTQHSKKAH
inactive: lapatinib -0.069 | pictilisib 0.031 | crizotinib -0.057 | [1] -0.15 | duvelisib -0.104 | gandotinib 0 | tozasertib -0.04 | doramapimod 0.037 | bafetinib -0.061 | [2] 0.261 | dasatinib -0.049 | [5] 0.068 | quisinostat 0.077 | [6] -0.017 | [7] 0.092 | [8] -0.036

ALDH3A1 (UniProt P30838)
inactive: lapatinib -0.002 | crizotinib -0.134 | [1] -0.721 | duvelisib -0.061 | gandotinib 0.569 | doramapimod 0.015 | [2] 0.586 | [5] -0.024 | quisinostat -0.381 | [6] -0.065 | [7] 0.055 | [8] -0.018
active: dasatinib 1.35
